Assay results: PubChem BioAssay (Tox21)
Results filed as inconclusive are left out. Active and inactive are the calls of the source. Unless noted, calls come from the whole dose curve; as a rule, active = well fitted curve in the direction sought with a large enough effect in the repeat runs; inconclusive = weak or mixed curves; inactive = flat fitted curve, though single readings scatter.

Key:
[1] = qHTS assay to test for compound auto fluorescence at 535 nm (green) in HEK293 cells (AID 720680)
[2] = qHTS assay to test for compound auto fluorescence at 535 nm (green) in HEK293 cell free culture (AID 720682)
In short: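 Green-channel intensity (Ex/Em 485/535 nm) was recorded from compound-treated wells containing only DMEM with 10% FBS. Fluorescein provided the equivalency standard.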

[3] = qHTS assay to test for compound auto fluorescence at 590 nm (red) in HEK293 cell free culture (AID 720683)
In short: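 Red-channel autofluorescence of compounds in culture medium (DMEM, 10% FBS), no cells, measured at 540/590 nm. Rose Bengal sodium is the reference fluorophore for equivalence.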

[4] = qHTS assay to test for compound auto fluorescence at 590 nm (red) in HepG2 cell free culture (AID 720684)
In short: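 No cells present: MEM + 10% FBS only. Compound pinned in, red label read (540/590 nm). Activity = fluorescence equivalent to Rose Bengal sodium.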

[5] = qHTS assay to test for compound auto fluorescence at 460 nm (blue) in HepG2 cell free culture (AID 720685)
In short: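 Cell-free plates of MEM plus 10% FBS received 23 nL compound or DMSO vehicle; blue-channel (405/460 nm) intensity scored against triamterene as reference fluorophore.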

[6] = qHTS assay to test for compound auto fluorescence at 535 nm (green) in HepG2 cell free culture (AID 720686)
[7] = biological target: Glucocorticoid receptor (Homo sapiens) (UniProt P04150); assay: qHTS assay to identify small molecule antagonists of the glucocorticoid receptor (GR) signaling pathway (AID 720692; active = well fitted inhibition curve with a large enough effect in the signal ratio in the repeat runs, not every such curve was filed as active; the % refers to the signal ratio)
In short: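 Read-out: beta-lactamase FRET substrate fluorescence, 2 h at room temperature, in HeLa cells stably carrying a GRE-driven bla reporter. Compounds were co-incubated with 5 nM dexamethasone agonist (final) for 18 h at 37 C.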

[8] = qHTS assay to test for compound auto fluorescence at 460 nm (blue) in HepG2 cells (AID 720687)
In short: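 Blue-channel autofluorescence (Ex/Em 405/460 nm, triamterene-equivalent) was measured after 1 hr compound exposure at 37 C, 5% CO2. Cells were HepG2, plated overnight at 37 C in MEM plus 10% FBS.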

[9] = biological target: Glucocorticoid receptor (Homo sapiens) (UniProt P04150); assay: qHTS assay to identify small molecule agonists of the glucocorticoid receptor (GR) signaling pathway (AID 720691; active = well fitted activation curve with a large enough effect in the signal ratio in the repeat runs, not every such curve was filed as active; the % refers to the signal ratio)
In short: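 HeLa GR-bla reporter line; cells pre-incubated 4 h, compound in DMSO 18 h at 37 C; LiveBLAzer B/G FRET substrate 2 h RT; fluorescence intensity read-out.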
% is set by controls: 0 for no effect and ±100 for the full control effect.

Sequence of Glucocorticoid receptor (Homo sapiens) (P04150 whole entry, looked up): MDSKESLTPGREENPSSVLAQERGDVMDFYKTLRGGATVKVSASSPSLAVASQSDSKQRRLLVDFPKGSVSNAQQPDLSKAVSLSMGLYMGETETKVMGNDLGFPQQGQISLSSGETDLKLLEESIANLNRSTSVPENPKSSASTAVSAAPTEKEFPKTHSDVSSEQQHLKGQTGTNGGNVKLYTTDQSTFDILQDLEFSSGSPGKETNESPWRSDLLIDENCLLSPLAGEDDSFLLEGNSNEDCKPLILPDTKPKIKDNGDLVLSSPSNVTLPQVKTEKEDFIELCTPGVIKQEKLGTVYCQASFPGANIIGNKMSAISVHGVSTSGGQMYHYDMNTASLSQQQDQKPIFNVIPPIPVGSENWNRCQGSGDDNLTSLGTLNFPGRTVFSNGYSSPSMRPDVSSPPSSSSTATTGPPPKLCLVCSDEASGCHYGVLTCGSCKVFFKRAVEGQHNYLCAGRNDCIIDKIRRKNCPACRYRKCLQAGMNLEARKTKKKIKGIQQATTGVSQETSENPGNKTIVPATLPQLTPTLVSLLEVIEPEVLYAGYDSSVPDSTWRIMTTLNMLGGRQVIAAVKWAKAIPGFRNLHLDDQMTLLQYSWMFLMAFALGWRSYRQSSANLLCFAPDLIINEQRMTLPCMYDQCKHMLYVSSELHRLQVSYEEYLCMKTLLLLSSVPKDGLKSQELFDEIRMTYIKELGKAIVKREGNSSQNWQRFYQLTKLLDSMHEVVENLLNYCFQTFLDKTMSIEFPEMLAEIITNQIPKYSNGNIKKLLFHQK

C[N+](C)(C)CC[N+]1(C)Cc2c(Cl)c(Cl)c(Cl)c(Cl)c2C1
inactive: outcome [1] | outcome [2] | outcome [3] | outcome [4] | Potency [5] | outcome [6] | Potency [7]

O=S(=O)(O)c1ccccc1O
inactive: outcome [1] | outcome [2] | outcome [3] | outcome [4] | Potency [5] | outcome [6] | Potency [8] | Potency [7]

CN(C)C(=O)Nc1ccccc1
inactive: outcome [1] | outcome [2] | outcome [3] | outcome [4] | Potency [5] | outcome [6] | Potency [8]

CC(=O)OC(C)(C)C
inactive: outcome [1] | outcome [2] | outcome [3] | outcome [4] | Potency [5] | outcome [6] | Potency [8]

Nc1[nH]c(=O)ncc1F
inactive: fluorescence, % of fluorescein [1] 0.0412% [at 18.6 µM] | activity change [2] 0.004% [at 18.6 µM] | fluorescence, % of fluorescent control [3] -0.113% [at 18.6 µM] | fluorescence, % of Rose Bengal [4] 0.311% [at 18.6 µM] | fluorescence, % of fluorescent control [5] -0.0064% [at 18.6 µM] | fluorescence, % of fluorescein control [6] 0.186% [at 18.6 µM] | fluorescence, % of fluorescent control [8] 0.0009% [at 18.6 µM]

CC(C)COC(=O)c1ccccc1O
inactive: outcome [1] | outcome [2] | outcome [4] | Potency [5] | outcome [6] | Potency [8] | Potency [9]

C=C[Si](OC)(OC)OC
inactive: outcome [1] | outcome [2] | outcome [3] | outcome [4] | Potency [5] | outcome [6] | Potency [8] | Potency [7]

CCC(=O)/C=C/c1ccc(OC)cc1
inactive: outcome [1] | outcome [2] | outcome [3] | outcome [4] | Potency [5] | outcome [6] | Potency [8]

CCCOCC(C)OCC(C)O (stereo not drawn)
inactive: outcome [1] | outcome [2] | outcome [4] | Potency [5] | outcome [6]

COc1cc(C(=O)N2CCOCC2)cc(OC)c1OC
inactive: outcome [1] | outcome [2] | outcome [3] | outcome [4] | Potency [5] | outcome [6] | Potency [9] | Potency [7]

CCCCCCCCN(C)CCCCCCCC
inactive: outcome [1] | outcome [2] | outcome [4] | Potency [5] | outcome [6] | Potency [8] | Potency [7]

Nc1cc(C(Cl)=C(Cl)Cl)c(S(N)(=O)=O)cc1S(N)(=O)=O
inactive: outcome [1] | outcome [2] | outcome [3] | outcome [4] | Potency [5] | outcome [6] | Potency [8] | Potency [9]

NC(=O)Nc1nc2ccccc2[nH]1
inactive: outcome [1] | outcome [2] | outcome [3] | outcome [4] | Potency [5] | Potency [8]

CCCC(C)CO (stereo not drawn)
inactive: outcome [1] | outcome [2] | outcome [3] | outcome [4] | Potency [5] | outcome [6] | Potency [7]

CCCCC=O
inactive: outcome [1] | outcome [2] | outcome [4] | Potency [5] | Potency [8] | Potency [9]

C=C(C)[C@H]1CC=C(C)CC1
inactive: outcome [1] | outcome [2] | outcome [3] | outcome [4] | Potency [5] | outcome [6] | Potency [8]

Cc1ccc(N)cc1[N+](=O)[O-]
inactive: outcome [1] | outcome [2] | outcome [3] | outcome [4] | Potency [5] | outcome [6] | Potency [8] | Potency [9] | Potency [7]

CCO[Si](CCCN=C=O)(OCC)OCC
inactive: outcome [1] | outcome [2] | outcome [3] | outcome [4] | Potency [5] | Potency [8]

CCC(C)(C)C1CCC(OC)CC1 (stereo not drawn)
inactive: outcome [1] | outcome [2] | outcome [3] | outcome [4] | Potency [5] | outcome [6] | Potency [8]

CCCCc1ccc(N)cc1
inactive: outcome [1] | outcome [2] | outcome [3] | outcome [4] | Potency [5] | outcome [6] | Potency [9]

O=C1C(CCS(=O)c2ccccc2)C(=O)N(c2ccccc2)N1c1ccccc1 (stereo not drawn)
inactive: fluorescence, % of fluorescein [1] -0.11% [at 18.6 µM] | activity change [2] 0.112% [at 18.6 µM] | fluorescence, % of fluorescent control [3] 0.107% [at 18.6 µM] | fluorescence, % of Rose Bengal [4] -0.0469% [at 18.6 µM] | fluorescence, % of fluorescent control [5] -0.0192% [at 18.6 µM] | fluorescence, % of fluorescein control [6] -0.0165% [at 18.6 µM] | Potency [9]

CN1[C@@H]2CC[C@H]1CC(NC(=O)n1c(=O)[nH]c3ccccc31)C2 (stereo partly drawn)
inactive: outcome [1] | outcome [2] | outcome [3] | outcome [4] | Potency [5] | outcome [6] | Potency [8] | Potency [9] | Potency [7]

OCC(O)[C@@H](O)[C@H](O)[C@H](O)CO[C@H]1O[C@H](CO)[C@@H](O)[C@H](O)[C@H]1O (stereo partly drawn)
inactive: outcome [1] | outcome [2] | outcome [4] | Potency [5] | outcome [6] | Potency [8] | Potency [9]

Cc1onc(-c2ccccc2)c1-c1ccc(S(N)(=O)=O)cc1
inactive: outcome [1] | outcome [2] | outcome [3] | outcome [4] | Potency [5] | outcome [6] | Potency [8] | Potency [9]

NS(=O)(=O)c1cc2c(cc1C(F)(F)F)NC(Cc1ccccc1)NS2(=O)=O (stereo not drawn)
inactive: fluorescence, % of fluorescein [1] 0.103% [at 18.6 µM] | activity change [2] 0.196% [at 18.6 µM] | fluorescence, % of fluorescent control [3] 0.0682% [at 18.6 µM] | fluorescence, % of Rose Bengal [4] -0.15% [at 18.6 µM] | fluorescence, % of fluorescent control [5] -0.0286% [at 18.6 µM] | fluorescence, % of fluorescein control [6] -0.0871% [at 18.6 µM] | fluorescence, % of fluorescent control [8] 0.0124% [at 18.6 µM]

O=C(O)/C=C/c1ccc(/C=C/C(=O)O)cc1
inactive: outcome [1] | outcome [2] | outcome [3] | outcome [4] | Potency [5] | outcome [6] | Potency [8] | Potency [9]

NC(=O)c1ncn([C@@H]2O[C@H](CO)[C@@H](O)[C@H]2O)c1N
inactive: outcome [1] | outcome [2] | outcome [3] | outcome [4] | Potency [5] | outcome [6] | Potency [8]

CN(C)CCOC(c1ccc(Cl)cc1)c1ccccn1 (stereo not drawn)
inactive: outcome [1] | outcome [2] | outcome [3] | outcome [4] | Potency [5] | outcome [6] | Potency [8] | Potency [9] | Potency [7]

NC(=O)c1c(Cl)cccc1Cl
inactive: outcome [1] | outcome [2] | outcome [3] | outcome [4] | Potency [5] | outcome [6] | Potency [8]

CCN(CC)S(=O)(=O)c1ccc(C(=O)O)cc1
inactive: outcome [1] | outcome [2] | outcome [3] | outcome [4] | Potency [5] | outcome [6] | Potency [9] | Potency [7]
